About 83,000 compounds went through this panel and 20% of them were active in at least one assay; those are over-represented in the sample as a whole.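 Assay: single dose, 48 h. Readout: percent growth (0 = no net growth; negative = cell death). Active: <10.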 Values without a mark were called inactive. The source made the active and inactive calls.
These compounds were tested on UACC-257 melanoma (assay: NCI-60 one-dose screen, 48 h (100 = growth as untreated, 0 = no growth, -100 = all killed)). Conditions: 10 µM unless noted.

Structure (SMILES)	growth
CCN(CC)CCOc1ccc(/C(=C(\C)c2ccc(F)c(OC)c2)c2ccc(Cl)cc2)cc1	12.3%
O[C@H]1CO[C@H]2[C@@H]1OC[C@@H]2Oc1ccc(Nc2ccnc(Nc3ccc(O[C@H]4CO[C@H]5[C@@H]4OC[C@@H]5O)c(Cl)c3)n2)cc1Cl	31.8%
CC(=O)Nc1ccc(-c2cc3c(NCc4ccc(F)cc4)ncnc3s2)cc1	86.8%
C/C(Cc1ccc(Cl)cc1)=C(/c1ccc(Cl)cc1)c1ccc(OCCN(C)C)cc1	71.3%
C=C1C(=O)O[C@H]2[C@H]1CC/C(COC(=O)/C=C\C(=O)NCc1ccc(Cn3c(=O)sn(CCCC)c3=O)cc1)=C\CC[C@@]1(C)O[C@@H]21	-52.8% (active)
Cc1nc(Nc2cccc(NC(=O)Nc3ccc(Cl)cc3)c2)c2ccccc2n1	101%
COc1ccc(/C=C2\COc3ccc(O)c(O)c3C2=O)c(OC)c1	54.4%
CCN(CC)CCOc1ccc(/C(=C(\C)c2ccc(OC)c(F)c2)c2ccc(Cl)cc2)cc1	68.4%
C=C1C(=O)O[C@H]2[C@H]1CC/C(COC(=O)/C=C\C(=O)NCc1ccc(Cn3c(=O)sn(-c4ccc(C#N)cc4)c3=O)cc1)=C\CC[C@@]1(C)O[C@@H]21	-68.2% (active)
CN(C)CCN1C(=O)c2cccc3c(-c4ccc(-c5nc6c7ccccc7c7ccccc7c6[nH]5)cc4)ccc(c23)C1=O	110%
c1ccc([P+](CCCc2n(Cc3ccc4ccccc4c3)c3ccccc3[n+]2Cc2ccc3ccccc3c2)(c2ccccc2)c2ccccc2)cc1	84%
CCCCS(=O)(=O)Oc1ccc(-c2nc(C)c(C(=O)OCC)s2)cc1C=O	96.2%
CCCCN(Cc1ccc(C(=O)NO)cc1)C(=O)Nc1ccc(OCCCCCCCCCn2cc(CCCCC(=O)N[C@H](C(=O)N3C[C@H](O)C[C@H]3C(=O)NCc3ccc(-c4scnc4C)cc3)C(C)(C)C)nn2)cc1	60%
COc1ccc(/C(C)=C(\c2ccc(Cl)cc2)c2ccc(OCCN3CCCCCC3)cc2)cc1F	39%
C=C1C(=O)O[C@H]2[C@H]1CC/C(COC(=O)/C=C\C(=O)NCc1ccc(Cn3c(=O)sn(-c4ccc(Cl)cc4)c3=O)cc1)=C\CC[C@@]1(C)O[C@@H]21	-64.8% (active)
O[C@H]1CO[C@H]2[C@@H]1OC[C@@H]2Oc1ccc(Nc2nc(Nc3ccc(F)c(Cl)c3)ncc2F)cc1Cl	106%
O=C(CCc1nc(-c2cccc(Cl)c2)no1)Nc1ccccn1	114%
COc1ccc(Cn2cnc3cc(C(=O)Nc4cccc5ccccc45)ccc32)c(OC)c1	69.4% [30 µM]
Cc1nc(Nc2ccc(N)cc2)c2ccccc2n1	104%
COc1cccc(/C=C2\COc3ccc(O)cc3C2=O)c1OC	83.3%
CC(C)c1ccc(NC(=O)Cc2ccc(Nc3ncnc4cc(-c5cnn(CCN(C)C)c5)ccc34)cc2)cc1	54.7% [30 µM]
O=C1c2cccc3c(-c4ccc(-c5nc6c7ccccc7c7ccccc7c6[nH]5)cc4)ccc(c23)C(=O)N1CCN1CCNCC1	108%
O=C1/C(=C/c2ccc([N+](=O)[O-])cc2)COc2ccc(O)c(O)c21	40.3%
Cn1ccnc1C(=O)/C=C/c1ccc(C(=O)Nc2ccc(S(F)(F)(F)(F)F)cc2)cc1	42.4%
COc1ccc(OC)c(C(=O)Nc2cccc(-c3cc(=O)c4ccccc4o3)c2)c1	100%
C=C1C(=O)O[C@H]2[C@H]1CC/C(COC(=O)/C=C\C(=O)NCc1ccc(Cn3c(=O)sn(CCCI)c3=O)cc1)=C\CC[C@@]1(C)O[C@@H]21	-53.7% (active)
